The assay concerns the target T1, GST-Ap-NF-kB RHD (Exaiptasia pallida (Aiptasia), UniProt A0A913YAJ5 2-422).
T1 sequence: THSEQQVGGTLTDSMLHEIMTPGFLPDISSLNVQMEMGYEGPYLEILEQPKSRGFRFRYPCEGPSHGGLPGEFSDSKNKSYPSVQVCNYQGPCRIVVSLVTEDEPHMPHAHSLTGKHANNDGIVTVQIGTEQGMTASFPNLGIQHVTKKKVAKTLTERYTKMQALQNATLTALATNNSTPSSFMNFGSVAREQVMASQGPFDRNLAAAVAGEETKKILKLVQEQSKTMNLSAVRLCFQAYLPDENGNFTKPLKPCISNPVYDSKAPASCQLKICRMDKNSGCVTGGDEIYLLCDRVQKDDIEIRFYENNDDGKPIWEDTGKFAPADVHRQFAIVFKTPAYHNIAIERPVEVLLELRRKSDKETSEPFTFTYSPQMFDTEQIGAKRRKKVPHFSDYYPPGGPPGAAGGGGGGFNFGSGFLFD
Kind of assay: protein-binding microarray (PBM); PBM: ~300 nM protein, 6 mM HEPES pH 7.8, 80 mM KCl, 0.5 mM EDTA, 0.5 mM EGTA, 6% glycerol, 35 ng/ul poly-dIdC, 1% milk, 1 h, room temperature; Ap Aiptasia and Nv Nematostella (sea anemones) / Co Capsaspora / Aq Amphimedon (sponge) / Dm Drosophila / Hu human; RHD is the Rel homology domain; high values mean tight binding. As to conditions: dsDNA, one strand shown.
The sequence “CCGATTAACATCAAAATTTTCCCTGATGTTAATCGGGTCTTGATTCGCTTGACGCTGCTG” displayed a binding signal of 5.5 z-score. “CCGATTAACATCAAGTTTTCCCCTGATGTTAATCGGGTCTTGATTCGCTTGACGCTGCTG” returned a binding signal of 8.03 z-score. In the case of “CCGATTAACATCAAGGGAAATTCTGATGTTAATCGGGTCTTGATTCGCTTGACGCTGCTG” it was 5.74 z-score; in that of “CCGATTAACATCAAATTCCCACATGATGTTAATCGGGTCTTGATTCGCTTGACGCTGCTG”, 2 z-score.

Sequence “CCGATTAACATCAATGGGATTTCTGATGTTAATCGGGTCTTGATTCGCTTGACGCTGCTG” yielded a binding signal of 2.83 z-score. In turn, “CCGATTAACATCAAGGGGGTATCTGATGTTAATCGGGTCTTGATTCGCTTGACGCTGCTG” returned a binding signal of 6.66 z-score.

The sequence “CCGATTAACATCAAAATTCCCTATGATGTTAATCGGGTCTTGATTCGCTTGACGCTGCTG” showed a binding signal of 4.89 z-score. In the case of “CCGATTAACATCAGAAGTGGGAATGATGTTAATCGGGTCTTGATTCGCTTGACGCTGCTG” it was 2.07 z-score.

“CCGATTAACATCAGGGGGAACCATGATGTTAATCGGGTCTTGATTCGCTTGACGCTGCTG” displayed a binding signal of 7.4 z-score. The sequence “CCGATTAACATCAAGGTTTCCCCTGATGTTAATCGGGTCTTGATTCGCTTGACGCTGCTG” registered a binding signal of 7.4 z-score. In the case of “CCGATTAACATCAGGGAATAACCTGATGTTAATCGGGTCTTGATTCGCTTGACGCTGCTG” it was 4.4 z-score. “CCGATTAACATCAGTATTTCCCATGATGTTAATCGGGTCTTGATTCGCTTGACGCTGCTG” had a binding signal of 3.01 z-score. “CCGATTAACATCAGGGGATTCGATGATGTTAATCGGGTCTTGATTCGCTTGACGCTGCTG” had a binding signal of 5.58 z-score.

As for “CCGATTAACATCATGGGGAAAAATGATGTTAATCGGGTCTTGATTCGCTTGACGCTGCTG”, the binding signal was determined as 5.03 z-score.

Values taken from PMC5700166.
